In this assay the target is AMP-activated protein kinase, AMPK (Homo sapiens) (UniProt P54646+O43741+P54619+Q9UGJ0+Q9Y478+Q13131+Q9UGI9). The assay can be described thus: AMP-dependent Kinase enzyme assay. An in vitro enzyme assay that detects ADP turnover that is directly proportional to AMPK activity. This uses naive AMPK that is activated during the assay with MK-8722. The format is functional. Also noted: scale not given: direction of the effect not stated beside the values. The settings on record: 30 µM.
Take `CC(C)(N)C(=O)N1CCCC(C(=O)c2ccc(C(C)(C)C)cc2)C1` (stereo not given): the Percent Effect amounted to 17.9%.
Turning to `CCCc1nnc(N2CCC(C3CCN(C)CC3)CC2)o1`, the Percent Effect was -1.66%.
The result for `CC(CN1CCOC1=O)NC(=O)c1cccc(Cl)c1Cl` (stereo not given) reads 10%.
`CNc1nc(C(=O)N2CCCC(COc3ccc(F)cc3)C2)cs1` (stereo not given): the Percent Effect worked out at 63.7%.
For the molecule `CCN(CCNS(=O)(=O)C1CCOCC1)C(=O)OC(C)(C)C`, the Percent Effect is 1.64%.
Consider `CC(C)C(C(=O)N(C)C)c1cccc(Cl)c1` (stereo not given), for which the Percent Effect came out at 6.38%.
Consider `CC(=O)N[C@H]1CCO[C@@H](c2cccc(NC(=O)C(C)(C)C)c2)C1`, for which the Percent Effect was 7.76%.
On to `Cc1nn(C)c2ncnc(NCc3nncn3C3CCCCC3)c12`, for which the Percent Effect is 10.1%.
As to `Cc1cnn(C2CCCN(C(=O)c3cc(-c4ccccc4C)n[nH]3)C2)c1` (stereo not given), the Percent Effect was found to be 1.68%.
Regarding `CNS(=O)(=O)c1ccc(CN2CCN3CCNC(=O)C3C2)cc1` (stereo not given), the Percent Effect was -3.21%.
As to `O=C(CCCN1CCCCC1)N[C@H](C(=O)O)c1cccc(F)c1F`, the Percent Effect came to 6.38%.
The result for `O=S(=O)(Nc1ccc2c(c1)OCCO2)N1CCCCC1` reads 12.8%; that for `NC(=O)C(NC1CCN(CC2CCCCC2)CC1)c1ccccc1` (stereo not given), 0.144%; that for `CO[C@@H]1CCC[C@@H](NC(=O)c2cccc(F)c2)[C@H]1O`, 10.3%.
Turning to `CC(C)(CNC(=O)c1ccco1)CNC(=O)c1ccco1`, the Percent Effect is -2.53%.
Take `O=C(Cc1nc(-c2ccncc2)n[nH]1)N1CCOCC1`: the Percent Effect was determined as 7.55%.
In the case of `Nc1nc2c(c(NCc3nccs3)n1)CCN(CC1CCCC1)CC2`, the Percent Effect turned out to be 1.23%.
With `O=C(NCc1nc[nH]n1)c1cc(COc2ccccc2F)[nH]n1`, the Percent Effect is -3.43%.
The result for `COc1cccc(CN(C)Cc2nc3cc(C)ccc3[nH]2)c1O` reads 5.48%; that for `CN1CCC(NC(=O)c2cc(F)cc(Cl)c2O)C1=O` (stereo not given), 11.4%; that for `CC(c1ccc(F)cc1F)N1CCN(CCC(=O)O)CC1` (stereo not given), 8.21%.
Regarding `O=C(c1ccc(-n2cnnc2)cc1Cl)N1CCCC2(CCNC2)C1` (stereo not given), the Percent Effect stood at 0.724%.
`Cc1n[nH]c(C)c1NC(=O)NCc1cc[nH]n1`: the Percent Effect is -7.26%.
Take `COc1ncccc1C(=O)NCCn1nc(C)ccc1=O`: the Percent Effect was -4.66%.
Consider `CCc1noc(C(C)N2CCCN(Cc3noc(C4CC4)n3)CC2)n1` (stereo not given), for which the Percent Effect stood at 0.0834%.
For `COCc1ncc(CN2CCC3(CCC(=O)N(CC(C)O)C3)CC2)cn1` (stereo not given), the Percent Effect was -3.44%.
Regarding `O=C(c1coc(COc2ccccc2F)n1)N1CCC[C@H]1CO`, the Percent Effect amounted to 8.7%.
In the case of `CCNC(=O)C1CCN(Cc2ccc(C(=O)Nc3cnns3)cc2)C1` (stereo not given), the Percent Effect amounted to 1.07%.
`CSc1ccc(C(=O)C2CCCN(C(=O)CCCn3cncn3)C2)cc1` (stereo not given): the Percent Effect amounted to 9.79%.
The result for `O=C(NCCc1cccnc1)c1ccc2nccn2c1` reads 0.0619%; that for `CCc1nc(C2CCCN2Cc2ncc(C)c(OC)c2C)no1` (stereo not given), 0.391%; that for `O=C(Nc1ccc(Br)cc1F)c1ccc(N2CCCCC2)nn1`, 1.92%.
As to `Cn1cc(S(=O)(=O)NCCc2ccsc2)cn1`, the Percent Effect was 13.7%.
With `Cc1ccccc1C(=O)NC[C@@H]1CCN(C(=O)c2cccn2C)C[C@H]1O`, the Percent Effect was -3.19%.
Consider `CCN(Cc1nccn1C)C1CCN(c2ccccc2)C1=O` (stereo not given), for which the Percent Effect is -7.13%.
The result for `CCc1ccccc1OCCN(C)C(=O)CCN1CCCCO1` reads 0.981%.
Take `O=C(CCC(=O)N1CCNC(=O)C1c1cccc(F)c1)NC1CCCC1` (stereo not given): the Percent Effect is -9.49%.
The result for `CC(C)c1nn(C)c(Cl)c1CNCC(=O)N1CCN(C)CC1` reads -14.6%; that for `CCOCCOC(C)C(=O)Nc1nccn1Cc1ccccc1` (stereo not given), -2.1%; that for `CCC(CNC(=O)c1cccc(S(=O)(=O)NC)c1)N1CCCC1` (stereo not given), 0.599%.

Values taken from ChEMBL document CHEMBL3988442, “University of Dundee, Small-Polar-MMV Screening Library” (2021).
